Screening results (PubChem)
RORg inh = ROR gamma (mouse) transcription inhibition; P51450; Drosophila S2 Gal4-RORgamma UAS-luciferase reporter, 20 h; Potency, µM (series often up to 53.6 µM), for inactives: at the top dose activity change, negative = inhibition, usual class: inhibitors; 310,000 tested, 5.4% active; note: % is set by controls: 0 for no effect and ±100 for the full control effect; nearly all actives have a fitted effect of over 60% in size
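A Gal4/UAS one-hybrid system in insect cells: metallothionein-promoter Gal4–ROR gamma fusion plus Photinus luciferase reporter. Copper sulfate 700 uM final, 20 hr ambient incubation, luminescent detection after 10 min with reagent.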
ClpP mod = qHTS Assay for Activators of ClpP; purified B. subtilis ClpP, FRET peptide cleavage, 20 min; AID 651965, 2013; Potency, µM (doses to about 57.5 µM), without a hit: at the top dose activity change, negative = active; ATP-dependent Clp protease proteolytic subunit (Bacillus subtilis (strain 168)), P80244; 340,000 tested, 1.9% active; active = well fitted falling curve with a large enough effect; inconclusive = small, poorly fitted or top-dose-only effect; inactive = no such curve, though single readings can be large or run the other way; note: the source files actives as falling curves though it sought activators and does not explain the sign; nearly all actives have a fitted effect of over 65% in size
Target sequence (P80244 whole entry, looked up): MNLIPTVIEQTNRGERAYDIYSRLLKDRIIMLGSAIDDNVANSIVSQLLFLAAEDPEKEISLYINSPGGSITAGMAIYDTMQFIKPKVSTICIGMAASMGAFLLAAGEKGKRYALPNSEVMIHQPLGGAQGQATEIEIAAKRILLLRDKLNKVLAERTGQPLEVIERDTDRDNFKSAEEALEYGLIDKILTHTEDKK
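ClpP 10 microg/mL final, pH 8 Tris/KCl buffer with BSA, glycerol, Tween-20; compound pinned in; FRET-FV substrate; RT 20 min; Ex320/Em430; ΔFRET vs ADEP 5.8 microM, DMSO, no enzyme.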
Epigenetic reg = regulators of epigenetic silencing causing reporter derepression in mouse cells; murine LDR cells, GFP reporter derepression, 30 h; Potency, µM (highest dose often 53.9 µM), inactives show at the highest dose GFP activation, actives largely listed as activators; 280,000 tested, 0.2% active; AID 1865; note: % of control where 0% means no effect; nearly all actives have a fitted effect of over 60% in size
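Murine LDR cells carrying a silenced, genomically integrated CMV-driven GFP reporter were exposed to compound for 30 hours at 37 C. After PBS washes, GFP-positive cells (20–120 um objects) were counted by laser-scanning microplate cytometry.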
VP16 counter = counter-screen for ROR gamma inhibitors: Gal4-VP16 reporter | Potency, µM (titrated, usually from 53.6 µM), inactives show top-dose activity, negative = inhibition, hits mostly inhibitors | 310,000 tested, 3.5% active | Drosophila S2 Gal4-VP16 UAS-luciferase, luminescence, 20 h;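 note: Gal4-VP16 expression switched on by copper sulfate through the metallothionein promoter; % is set by controls: 0 for no effect and ±100 for the full control effect; nearly all actives have a fitted effect of over 50% in size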
PINK1 modulator = changes PINK1 expression; PINK1 immunofluorescence, high-content cytometry, 24 h; AID 624263; 410,000 tested, 0.2% active; Potency, µM (titrated, usually from 76.6 µM), for inactives: top-dose activation (PINK1 increase), usual class: activators; active = well fitted activation curve with a large enough effect; inconclusive = small, poorly fitted or top-dose-only effect; cell line not stated here; note: % of control where 0% means no effect; nearly all actives have a fitted effect of over 65% in size
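Compound titrations (5 concentrations, 24 h) on a stable cell line; DMSO and CCCP controls. Endpoint: fixed-cell PINK1 immunofluorescence with mitochondrial, cell and nuclear markers, scanned by microplate cytometer.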
Sfp inh = inhibitors of Bacillus subtilis Sfp phosphopantetheinyl transferase. AID 1490. Biochemical Sfp PPTase activity, qHTS. 310,000 tested, 3.5% active. Q9F4F7. Potency, µM, inactives show largest response in the series, negative = inhibition, actives largely listed as inhibitors;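 note: the enzyme is Sfp with the accession as filed and its product quenches rhodamine fluorescence; 0% = enzyme reaction without inhibitor and -100% = no enzyme wells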
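Compounds were incubated with enzyme (final 15 nM) for 15 min at room temperature before substrate addition started the reaction. Fluorescence at 525 nm excitation, 598 nm emission was recorded immediately and after 30 minutes.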
* hit, by the source's call; [ ] = another dose, or the depositor's remark. Sampled rows, rich in hits. Any-hit rate of the full collection: about 8.1%. Unless noted, calls come from the whole dose curve; as a rule, active = well fitted curve in the direction sought with a large enough effect; inconclusive = small, poorly fitted or top-dose-only effect, or another doubt; inactive = no such curve, though single readings can be large; an effect the other way counts as inactive or inconclusive. Potency is the fitted concentration of half-maximal effect.

CC(C)CC(=O)Nc1ccc(C(=O)CN2CCN(c3ccc(O)cc3)CC2)cc1 was read as RORg inh -15%, VP16 counter -11%, PINK1 modulator -1% and Sfp inh 56µM*.
`COc1cccc(C2CC(=O)N3CN(c4ccccc4F)CSC3=C2C#N)c1` (stereo not drawn) gave RORg inh 5%, ClpP mod 1%, Epigenetic reg 1%, VP16 counter 14%, PINK1 modulator 3% and Sfp inh 7.9µM*.
Nn1c(-c2ccco2)n[nH]c1=S was read as RORg inh 3%, ClpP mod -11%, Epigenetic reg 0%, VP16 counter 5%, PINK1 modulator 8%[38.3 µM] and Sfp inh 56µM*.
Cc1cc(-c2ccccc2)nc2cc(C(=O)Nc3cc(C(F)(F)F)ccc3Cl)nn12 was read as ClpP mod -8%, Epigenetic reg 2% and PINK1 modulator 4%.
For Cc1cc(C(=O)NCC2CCC3(CCN(Cc4cccc(F)c4F)CC3)O2)n(C)n1 (stereo not drawn) the results were PINK1 modulator -1%.
Screening CCCCCC(C)NC(=S)NC(=O)c1cc(S(=O)(=O)N2CCOCC2)ccc1C (stereo not drawn) returned RORg inh 10µM*, ClpP mod inconclusive, Epigenetic reg -2%, VP16 counter 11µM*, PINK1 modulator 0% and Sfp inh 2%.
For S=C(Nc1ccc(Oc2ccc(NC(=S)NC3CCCCC3)cc2)cc1)NC1CCCCC1 the results were RORg inh 1µM*, ClpP mod 0%, Epigenetic reg 7%, VP16 counter inconclusive, PINK1 modulator 0% and Sfp inh 19%.
`CCCCCCCCN1[C@@H](CC(C)=O)c2ccc(/C=C/C(C)=O)cc2S1(=O)=O` gave ClpP mod 0%.
For N#CC1=C2N=C(N)c3ccccc3N2C2=C(C(=O)CCC2)C1c1ccc(F)cc1 (stereo not drawn) the results were RORg inh 0%, ClpP mod 0%, Epigenetic reg 2%, VP16 counter 4%, PINK1 modulator -1% and Sfp inh 9%.
COc1ccccc1CN1CCCC(CNC(=O)c2cccc3ccccc23)C1 (stereo not drawn) was read as RORg inh -12%[1.91 µM], ClpP mod 0%, VP16 counter -12%, PINK1 modulator -2% and Sfp inh 1%.
`Cc1cc(C)n(-c2nnc(C)n2N)n1` gave RORg inh -1%, ClpP mod 0%, Epigenetic reg -1%, VP16 counter 4%, PINK1 modulator -1% and Sfp inh 9%.
`O=S(=O)(CC(CN1CCOCC1)N1CCOCC1)c1ccccc1` (stereo not drawn) gave RORg inh -12%, ClpP mod 0%, Epigenetic reg -3%, VP16 counter 13%, PINK1 modulator 1% and Sfp inh 17%.
Screening CCc1ccc(NC(=O)c2cc(CN3CCOCC3)on2)cc1 returned ClpP mod -1%, Epigenetic reg 0% and PINK1 modulator 2%.
O=c1cc2oc3cc(O)c(O)cc3c(-c3ccccc3O)c-2cc1O was read as RORg inh -36%, ClpP mod 0%, Epigenetic reg -1%, VP16 counter -30%, PINK1 modulator 7% and Sfp inh 79µM*.
CCN1C(=O)c2cccc3c(S(=O)(=O)Nc4ccccc4)ccc1c23 was read as RORg inh -36%, ClpP mod -2%, Epigenetic reg 1%, VP16 counter inconclusive, PINK1 modulator 11% and Sfp inh inconclusive.
For O=C(CCSc1ccccc1)Nc1nnc(-c2cccs2)o1 the results were RORg inh 4.5µM*, ClpP mod -14%, Epigenetic reg 0%, VP16 counter 10µM*, PINK1 modulator 0% and Sfp inh 25%.
`Cn1cnnc1Sc1ccc(CN2CCOc3ccc(C4=CCCCC4)cc3C2)o1` gave PINK1 modulator 0%.
`CCc1nc(N2CCOCC2)c(C#N)c2c1COC(C)(C)C2` gave RORg inh 0%, ClpP mod inconclusive, Epigenetic reg -1%, VP16 counter -3%, PINK1 modulator 1% and Sfp inh 6%.
CCN1CCN(C(c2cc3cccc(C)c3[nH]c2=O)c2nnnn2Cc2ccccc2)CC1 (stereo not drawn) was read as RORg inh 18%, ClpP mod inconclusive, Epigenetic reg 0%, VP16 counter 5%, PINK1 modulator -3% and Sfp inh -14%.
Screening COc1ccc(C(C[N+](=O)[O-])C2(c3ccc(OC)c(OC)c3)C(=O)c3ccccc3C2=O)cc1 (stereo not drawn) returned RORg inh inconclusive, ClpP mod 2%, Epigenetic reg 0%, VP16 counter 18µM*, PINK1 modulator -2% and Sfp inh inconclusive.
For CCOc1ccc(NC(=S)Nc2ccc(OCC)cc2)cc1 the results were RORg inh 10µM*, Epigenetic reg -4%, VP16 counter -30%, PINK1 modulator 2% and Sfp inh -3%.
`Cc1cccc(-n2c(=S)[nH]c3c(oc4ccccc43)c2=O)c1` gave RORg inh 2.8µM*, ClpP mod -1%, Epigenetic reg 2%, VP16 counter 4.5µM*, PINK1 modulator 3% and Sfp inh -23%.
`COc1ccc2oc(=O)c(-c3nc4ccc(C)cc4[nH]3)cc2c1` gave ClpP mod -6%, Epigenetic reg 11µM* and PINK1 modulator 4%.
Screening Cc1ccc(CNC(=O)Cn2ccn(-c3ccc(F)c(F)c3)c(=O)c2=O)cc1 returned ClpP mod 5%, Epigenetic reg 3% and PINK1 modulator 1%.
For CNc1nc(=S)[nH]c2ccccc12 the results were RORg inh -46%, ClpP mod -1%, Epigenetic reg 0%, VP16 counter -3%, PINK1 modulator 1% and Sfp inh inconclusive.
Screening O=C(Cc1ccc(Cl)cc1)NC1CC(=O)N(c2ccc3c(c2)OCCO3)C1 (stereo not drawn) returned ClpP mod 0%, Epigenetic reg 4% and PINK1 modulator 0%.
For Cc1ccc(C(=O)NC(=S)Nc2ccc3c(c2)OCCO3)c(C)c1 the results were RORg inh 4.5µM*, ClpP mod 1%, Epigenetic reg 3%, VP16 counter inconclusive, PINK1 modulator -3% and Sfp inh 1%.
Screening CCC(=O)NC(c1ccc(C)cc1)c1cc([N+](=O)[O-])c2cccnc2c1O (stereo not drawn) returned RORg inh 2.5µM*, ClpP mod -3%, Epigenetic reg 0%, VP16 counter 2.8µM*, PINK1 modulator 27% and Sfp inh inconclusive.
